# Assay results taken from PubChem BioAssay (NCI).
# Several values for one entry are separate records, joined by “and”; a condition that tells them apart may be missing. Equal entries are not always repeated. About 83,000 compounds went through this panel and 20% of them were active in at least one assay; those are over-represented in the sample as a whole.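 Activity criterion: percent growth below 10, measured after cells in 96-well plates were exposed to a single compound concentration for 48 hours.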 Activity calls are given as the source filed them.
# Legend:
# Assay in all cases: NCI-60 one-dose screen, 48 h (100 = growth as untreated, 0 = no growth, -100 = all killed)
# Conditions in all cases: 10 µM unless noted
# SK-MEL-2 melanoma = test system: SK-MEL-2 melanoma
# EKVX NSCLC = test system: EKVX NSCLC
# SN12C renal = test system: SN12C renal
# UO-31 renal = test system: UO-31 renal
# TK-10 renal = test system: TK-10 renal
# ACHN renal = test system: ACHN renal
# CAKI-1 renal = test system: CAKI-1 renal
# A498 renal = test system: A498 renal
# CCRF-CEM leukemia = test system: CCRF-CEM leukemia
# MOLT-4 leukemia = test system: MOLT-4 leukemia
# SR leukemia = test system: SR leukemia
# RPMI-8226 leukemia = test system: RPMI-8226 leukemia
# OVCAR-8 ovarian = test system: OVCAR-8 ovarian
# OVCAR-5 ovarian = test system: OVCAR-5 ovarian
# OVCAR-4 ovarian = test system: OVCAR-4 ovarian
# SK-OV-3 ovarian = test system: SK-OV-3 ovarian
# IGROV1 ovarian = test system: IGROV1 ovarian
# OVCAR-3 ovarian = test system: OVCAR-3 ovarian
# HS 578T breast = test system: HS 578T breast
# NCI/ADR-RES ovarian = test system: NCI/ADR-RES ovarian
SMILES,growth (SK-MEL-2 melanoma),growth (EKVX NSCLC),growth (SN12C renal),growth (UO-31 renal),growth (TK-10 renal),growth (ACHN renal),growth (CAKI-1 renal),growth (A498 renal),growth (CCRF-CEM leukemia),growth (MOLT-4 leukemia),growth (SR leukemia),growth (RPMI-8226 leukemia),growth (OVCAR-8 ovarian),growth (OVCAR-5 ovarian),growth (OVCAR-4 ovarian),growth (SK-OV-3 ovarian),growth (IGROV1 ovarian),growth (OVCAR-3 ovarian),growth (HS 578T breast),growth (NCI/ADR-RES ovarian)
CCN(CC)CCCN1C(=O)c2c(c(C)c3c(oc4cc(OC)ccc43)c2C)C1=O,112% (inactive),99.3% (inactive),89.1% (inactive),67.4% (inactive),112% (inactive),63.1% (inactive),93.2% (inactive),97.7% (inactive),61% (inactive),93.9% (inactive),-4.78% (active),91.6% (inactive),17% (inactive),85% (inactive),111% (inactive),129% (inactive),86.6% (inactive),110% (inactive),108% (inactive),96% (inactive)
COc1cc(-c2[nH]ncc2Nc2ccc(Cl)cc2)cc(OC)c1OC,112% (inactive),45.4% (inactive),89.9% (inactive),42.9% (inactive),67.8% (inactive),78.9% (inactive),-14.8% (active),68.9% (inactive),54.9% (inactive),50.9% (inactive),67.7% (inactive),21.1% (inactive),67.5% (inactive),75.7% (inactive),71.6% (inactive),64.3% (inactive),69.8% (inactive),86.1% (inactive),66% (inactive),61.7% (inactive)
C[C@@H]1CC[C@@H]2[C@@H]1[C@H](OC(=O)/C=C/c1ccccc1)[C@]1(c3ccccc3)C[C@@H](NC(=O)CO)[C@@]2(C)O1,107% (inactive),90.2% (inactive),86.8% (inactive),69.7% (inactive),112% (inactive),79.1% (inactive),70.1% (inactive),-3.59% (active),99.8% (inactive),84% (inactive),90.4% (inactive),92.2% (inactive),93.9% (inactive),98.5% (inactive),97.2% (inactive),90.4% (inactive),102% (inactive),108% (inactive),92% (inactive),93% (inactive)
N#C/C(=C\c1ccc(Br)cc1)n1nnc2c(F)cccc21,28.4% (inactive),30.6% (inactive),-1.81% (active),-65.9% (active),2.41% (active),-50.8% (active),-4.93% (active),-21.9% (active),2.97% (active),9.87% (active),23.1% (inactive),-20.2% (active),7.76% (active),1.16% (active),14.1% (inactive),40.7% (inactive),-24.3% (active),-51.1% (active),11% (inactive),2.56% (active)
COc1ccc(-c2nn3c(-c4cc(F)c(Cl)cc4Cl)nnc3s2)cc1,66.8% (inactive),75.4% (inactive),72.5% (inactive),49.7% (inactive),105% (inactive),66.7% (inactive),37.7% (inactive),65.9% (inactive),9.61% (active),21.6% (inactive),13.1% (inactive),29.9% (inactive),67.5% (inactive),59.5% (inactive),80% (inactive),61.1% (inactive),40.6% (inactive),27.8% (inactive),-20.6% (active),3.63% (active)
CN(C)CC1(C)Cc2ccsc2C1O (stereo not given),108% (inactive) and 110% (inactive),103% (inactive) and 92.3% (inactive),110% (inactive) and 111% (inactive),94.2% (inactive) and 87.3% (inactive),105% (inactive) and 94.1% (inactive),99.6% (inactive) and 106% (inactive),106% (inactive) and 103% (inactive),97.9% (inactive) and 95.5% (inactive),94.8% (inactive),99.9% (inactive) and 86.4% (inactive),102% (inactive) and 83.2% (inactive),106% (inactive) and 98.8% (inactive),110% (inactive) and 105% (inactive),101% (inactive) and 105% (inactive),113% (inactive) and 100% (inactive),109% (inactive) and 104% (inactive),123% (inactive) and 110% (inactive),127% (inactive) and 105% (inactive),129% (inactive),106% (inactive) and 103% (inactive)
CCN1C(=O)N(c2ccccc2)C2NC(=S)N(/N=C/C=C/c3ccccc3)C21 (stereo not given),16.8% (inactive),23.2% (inactive),19.8% (inactive),35.5% (inactive),50.1% (inactive),21.7% (inactive),29.6% (inactive),6.81% (active),3.8% (active),8.35% (active),7.28% (active),-20.1% (active),5.29% (active),59.7% (inactive),34.3% (inactive),24% (inactive),20.8% (inactive),8.14% (active),16.1% (inactive),2.91% (active)
NNCCc1ccccc1,100% (inactive) and 106% (inactive),101% (inactive) and 86.2% (inactive),96.2% (inactive) and 93% (inactive),77.5% (inactive),118% (inactive),92% (inactive) and 89.9% (inactive),99.7% (inactive) and 88.3% (inactive),105% (inactive) and 88.4% (inactive),90.9% (inactive) and 106% (inactive),104% (inactive) and 96.4% (inactive),106% (inactive) and 104% (inactive),95.3% (inactive) and 110% (inactive),116% (inactive) and 96.7% (inactive),93.1% (inactive),101% (inactive) and 96.9% (inactive),108% (inactive) and 94.9% (inactive),97.2% (inactive),122% (inactive) and 100% (inactive),116% (inactive) and 94.1% (inactive),104% (inactive) and 91.4% (inactive)
Cc1ccc(C(=O)c2ccc(CC(=O)N=Nc3c(O)[nH]c4ccc(OC(F)(F)F)cc34)n2C)cc1,95.9% (inactive),75.5% (inactive),95% (inactive),72.7% (inactive),137% (inactive),93.8% (inactive),91.1% (inactive),86.7% (inactive),99.1% (inactive),89.4% (inactive),102% (inactive),102% (inactive),94% (inactive),100% (inactive),118% (inactive),96.9% (inactive),85.2% (inactive),117% (inactive),94.5% (inactive),92.4% (inactive)
CN(Cc1ccccc1)c1nc(Cl)c(C2CC(c3ccc(F)cc3)=NN2C=O)s1 (stereo not given),116% (inactive),77.9% (inactive),103% (inactive),76.7% (inactive),96.2% (inactive),105% (inactive),83.8% (inactive),100% (inactive),95.6% (inactive),91.9% (inactive),92.2% (inactive),82.5% (inactive),100% (inactive),99.8% (inactive),90.9% (inactive),113% (inactive),89.4% (inactive),100% (inactive),97.9% (inactive),90.2% (inactive)
CC(=O)c1c(C)nc(SCC(=O)Nc2ccc(Cl)cc2)n1-c1ccc(Cl)cc1,94% (inactive),95.5% (inactive),87% (inactive),80.9% (inactive),99.5% (inactive),93.7% (inactive),81.7% (inactive),83.2% (inactive),87.5% (inactive),64.1% (inactive),90.6% (inactive),71.1% (inactive),89.3% (inactive),99.1% (inactive),102% (inactive),85.9% (inactive),97.9% (inactive),99.4% (inactive),79.4% (inactive),89.2% (inactive)
Cc1ccc2nc3ccccc3c(NCc3ccc(Cl)cc3)c2c1,102% (inactive),55.4% (inactive),39.6% (inactive),24.5% (inactive),82.4% (inactive),33.3% (inactive),45.7% (inactive),13% (inactive),18.2% (inactive),0.0972% (active),-9.22% (active),-28.5% (active),52.4% (inactive),50.7% (inactive),37.5% (inactive),75.2% (inactive),27.1% (inactive),70.9% (inactive),77.8% (inactive),42% (inactive)
Nc1nc(Nc2ccc(F)cc2)nn1C(=O)c1cc(Cl)ccc1Cl,97.3% (inactive),99.7% (inactive),68% (inactive),64.7% (inactive),104% (inactive),58.9% (inactive),51.6% (inactive),68.4% (inactive),60.4% (inactive),75.4% (inactive),37.5% (inactive),97.1% (inactive),68.4% (inactive),59.5% (inactive),92.8% (inactive),118% (inactive),62.6% (inactive),72.7% (inactive),56.1% (inactive),69.1% (inactive)
